Only some compounds are listed: those with a hit (about 18% of all), similar ones and a draw of the others.
PLK1 PBD inh: PLK1 (human) polo-box domain binding inhibition. P53350. Plk1 PBD binding of FITC phosphopeptide, fluorescence polarization. Potency, µM, inactives show max response, negative = inhibition, usual class: inhibitors. 360,000 tested, 2.8% active; also: series mostly up to about 57 µM; nearly all actives have a fitted effect of over 65% in size
Target sequence (P53350 whole entry, looked up, the tested form may be a part): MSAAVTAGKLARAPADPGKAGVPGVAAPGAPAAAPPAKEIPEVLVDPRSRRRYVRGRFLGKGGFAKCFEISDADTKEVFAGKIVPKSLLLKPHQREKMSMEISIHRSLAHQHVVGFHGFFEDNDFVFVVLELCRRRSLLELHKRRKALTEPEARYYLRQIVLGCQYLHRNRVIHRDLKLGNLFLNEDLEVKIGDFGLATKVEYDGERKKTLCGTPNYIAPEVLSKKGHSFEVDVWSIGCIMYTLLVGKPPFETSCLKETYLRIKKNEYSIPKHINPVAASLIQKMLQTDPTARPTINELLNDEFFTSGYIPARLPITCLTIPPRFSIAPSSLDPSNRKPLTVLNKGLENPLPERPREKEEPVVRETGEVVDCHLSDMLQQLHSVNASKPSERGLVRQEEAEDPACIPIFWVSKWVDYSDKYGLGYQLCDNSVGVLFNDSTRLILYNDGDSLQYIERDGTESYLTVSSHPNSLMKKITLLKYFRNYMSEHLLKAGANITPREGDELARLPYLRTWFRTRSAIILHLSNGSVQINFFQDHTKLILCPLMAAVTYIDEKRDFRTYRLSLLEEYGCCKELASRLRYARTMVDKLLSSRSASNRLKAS
GCN5L2 inh: blocks human GCN5L2 histone acetyltransferase; GCN5L2 HAT assay, ThioGlo1 CoA-SH fluorescence; Potency, µM (highest dose often 58.9 µM), for the others: at the top dose activity change, negative = inhibition, actives largely listed as inhibitors; 390,000 tested, 0.21% active
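qHTS, 1536-well. 20nM enzyme, pH 7.5 HEPES/EDTA/Tween-20 buffer; 15 min compound preinc., RT. Start: 75uM H3(1-25), 70uM AcCoA, 50uM ThioGlo1. Read Ex340/Em540 at t=0 (autofluorescence flag) and t=20 min.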
VDR inhibitor: vitamin D3 receptor (human) inhibition; 400,000 tested, 0.93% active; VDR-SRC2-3 peptide fluorescence polarization, 2 h; Potency, µM, for the others: max response, negative = inhibition, most hits filed as inhibitors
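Reagent solutions, kept cold and dark, are dispensed first; compounds are then pinned in at 23 nl, plates briefly spun, and incubated 2 h at ambient temperature. Inhibition of VDR–SRC2-3 peptide binding is read by fluorescence polarization.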
TDP1 cell noCPT: qHTS for Inhibitors of human tyrosyl-DNA phosphodiesterase 1 (TDP1): qHTS in cells in absence of CPT | DT40 Tdp1-/- hTDP1 cells, no CPT, ATP luminescence, 48 h | Potency, µM (top dose mostly 46.2 µM), for inactives: at the highest dose activity change, negative = growth inhibition, actives largely listed as inhibitors | 420,000 tested, 15% active; also: nearly all actives have a fitted effect of over 55% in size
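Growth kinetics read by CellTiter-Glo luminescence after ≥48 hr at 37 °C. Cells: DT40 Tdp1-/- stably carrying human TDP1, 400 per well, compound exposure in the absence of CPT (DMSO vehicle).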
TDP1 block: inhibitors of human tyrosyl-DNA phosphodiesterase TDP1; 350,000 tested, 0.28% active; recombinant TDP1, AlphaScreen DNA substrate cleavage; Potency, µM (top dose mostly 130 µM), for the others: at the highest dose activity change, negative = inhibition, hits mostly inhibitors; also: nearly all actives have a fitted effect of over 40% in size
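Compounds were preincubated with Tdp1 (1 nM final) for 15 min at room temperature before substrate (15 nM final) started a 5 min reaction; beads (10 ug/ml final) were then added for 10 min before AlphaScreen detection.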
DT40 TDP1 CPT: growth inhibition of DT40 Tdp1-/-;hTDP1 cells with camptothecin (screen for TDP1 inhibitors); chicken DT40 Tdp1-/-;hTDP1 cells + 20 nM CPT, ATP luminescence, 48 h; AID 686979; Potency, µM (top dose mostly 46.2 µM), for the others: at the highest dose activity change, negative = growth inhibition, most hits filed as inhibitors; 420,000 tested, 12% active; also: nearly all actives have a fitted effect of over 55% in size
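Chicken DT40 Tdp1-/- cells complemented with human TDP1, 400 cells/well, exposed to compounds plus 20 nM camptothecin for at least 48 h at 37 C; viability read as ATP content by CellTiter-Glo luminescence.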
An asterisk follows results filed as active; ? = inconclusive; · = no result given; [ ] = dose if it differs, or a comment. Calls follow the shape of the dose curve; as a rule, active = well fitted curve in the direction sought with a large enough effect; inconclusive = small, poorly fitted or top-dose-only effect, or another doubt; inactive = no such curve, though single readings can be large; an effect the other way counts as inactive or inconclusive. % is scaled to controls: 0 for no effect and ±100 for the full control effect; potency is read from the fitted curve at half-maximal effect.

SMILES | PLK1 PBD inh | GCN5L2 inh | VDR inhibitor | TDP1 cell noCPT | TDP1 block | DT40 TDP1 CPT
CCc1nc2ccc(C(=O)NCCOc3ccc(OC)cc3)cn2c1N(CCC(C)C)CCN(C)C | -13% | · | · | -78% | · | -89%
Nc1nn(-c2ccccc2)nc1C(=O)OCc1ccccc1Br | · | -9% | -1% | ? | -6% | ?
CCOc1ccc(N(CC(=O)NC2CC3CCC2C3)S(=O)(=O)c2ccccc2)cc1 (centres undefined) | 1% | -4% | -7% | -19% | 3% | ?
COc1cc(OC)c(NC(=O)CN2C(=O)CCn3nc(-c4cccn4C)cc32)cc1Cl | · | ? | 6% | -2% | 10% | -14%
COC(=O)[C@]12CCCCC=C1N(Cc1ccc(Cl)cc1Cl)C(=O)[C@H](CC(=O)NCCC(C)C)C2 | -9% | · | · | 21µM* | · | ?
CCCCn1c(N)c(N(CC(C)C)C(=O)c2cc3ccccc3cc2OC)c(=O)[nH]c1=O | -2% | · | 11% | -10% | · | -3%
O=C(c1ccc(Cl)c(S(=O)(=O)N2CCCC2)c1)N1CCN(c2ccc(F)cc2)CC1 | -12% | -7% | -3% | 13µM* | -9% | ?
CCN(CC)C(=O)/C(=C/c1cn(S(=O)(=O)N(C)C)c2ccccc12)NC(=O)c1ccc(OC)cc1 | 0% | -4% | -8% | 21µM* | 8% | ?
Cc1ccc(-c2nc3ccccc3s2)cc1NC(=S)NC(=O)c1cccc2ccccc12 | -4% | -1% | -9% | ? | 8% | ?
CC(C)(C)NC(=O)CSc1nccn1Cc1ccccc1 | -10% | 3.5µM* | -12% | -19% | 4% | -25%
Cc1cccc(OCC(=O)Nc2ccncc2)c1 | -1% | · | -9% | ? | · | 4%
CCC(c1nnnn1C1CCCC1)N1CCN(Cc2ccccc2)CC1 (centres undefined) | -9% | 0% | -3% | -20% | 0% | -6%
COc1ccc(N2CCN(S(=O)(=O)c3ccc(OC)c(-c4noc(C)n4)c3)CC2)cc1 | · | -14% | -19% | -20% | 9% | -14%
C=C[C@@]1(C)C[C@H](OC(=O)CSC(C)(C)CNC(=O)[C@@H](N)C(C)C)[C@@]2(C)C(C)CC[C@@]3(CCC(=O)[C@@H]32)[C@H](C)[C@H]1O (some centres undefined) | · | 3% | 2% | 0.079µM* | · | 0.11µM*
O=C(Nc1ccc2c(c1)OCO2)c1cc(-c2ccncc2)nc2ccccc12 | 2% | -7% | -8% | 15µM* | 5% | ?
O=C(CSc1nc(-c2ccccc2)nc2ccc(F)cc12)Nc1ccc(C(=O)O)cc1 | -30% | -26% | -12% | -18% | · | -12%
C/C(=N\NC(=O)c1nnn(-c2nonc2N)c1-c1ccccc1)c1ccco1 | -5% | -3% | 2% | -4% | 2% | -4%
COc1cc(C(=S)N2CCCC2)ccc1OCc1ccccc1 | -14% | -12% | -16% | ? | 3% | 1%
CCn1cc2nc(SCc3ccc(F)cc3)n(Cc3ccc(Cl)cc3)c(=O)c2n1 | · | 0% | 2% | 3.3µM* | 3% | 6.5µM*
Cc1ccc(-c2cc(O)cc3sc(=O)oc23)cc1C | -5% | -15% | -6% | 21µM* | · | ?
COc1ccccc1C(=O)N1CCC(c2noc(-c3ccc(S(=O)(=O)N4CCCC4)cc3)n2)CC1 | · | -1% | 16% | 16µM* | 2% | 23µM*
O=C(NCc1ccccn1)c1cc(-c2ccccc2)nc2ccccc12 | -3% | -3% | 4% | -3% | 8% | 5%
CN(C)CCN(C)Cc1ccccc1Sc1cccc2ccccc12 | -12% | 0% | -7% | 8.2µM* | 0% | 9.2µM*
COc1ccc(C=O)c(-c2c(-c3ccccc3OC)sc3ccccc23)c1 | 5% | · | · | ? | · | ?
CC(C)NC(=O)CSc1cn(CC(=O)N2CCCCCC2)c2ccccc12 | · | -2% | 1% | -21% | 5% | -13%
SMILES | PLK1 PBD inh | GCN5L2 inh | VDR inhibitor | TDP1 cell noCPT | TDP1 block | DT40 TDP1 CPT
CS(=O)(=O)Nc1ccccc1C(=O)Nc1cccc(Cl)c1 | -1% | -3% | -3% | 23µM* | 8% | ?
O=[N+]([O-])c1ccc(N2CCN(S(=O)(=O)c3ccc(Cl)cc3)CC2)cc1NCC1CCCO1 (centres undefined) | 2% | 2% | -1% | -5% | 2% | -8%
CCn1c2ccccc2c2cc(NC(=O)N3CCCCC3)ccc21 | 2% | · | · | 23µM* | · | 18µM*
CN(C)S(=O)(=O)N1CCC(Oc2ccc(C(=O)NCc3cnn(C)c3)cc2)CC1 | -4% | -1% | 16% | 21µM* | 4% | -21%
CC(C)C(=O)Nc1ccccc1Cc1ccccc1 | -11% | -2% | -15% | 0% | 6% | 4%
COc1ccc(-c2c(-c3ccc(C#N)cc3)oc(=O)c3cc(OC)c(OC)cc23)cc1 | 3% | -15% | 5% | 16µM* | -1% | ?
NS(=O)(=O)c1ccccc1 | -18% | 6% | -3% | -7% | 3% | -20%
CCOCCCNC(=S)N1CCCN(c2nc3cc(C)cc(C)c3cc2C#N)CC1 | -22% | -9% | -4% | 21µM* | -8% | 18µM*
COc1ccc(-c2nc3c(c4c2C[C@H](c2ccccc2)OC4)CN(S(=O)(=O)c2ccc(NC(C)=O)cc2)CC3)c(C)c1 | · | · | · | · | 5%[21 µM] | ·
COc1ccc(N2C(=O)CC(N(C)CCc3ccc(OC)c(OC)c3)C2=O)cc1 (centres undefined) | -4% | 1% | 0% | -5% | 6% | 0%
COc1ccccc1N1CCN(C2CCCC(C)C2)CC1 (centres undefined) | -6% | ? | 8% | -15% | 0% | 1%
CSCCC(c1nnnn1C1CCCCC1)N1CCN(C/C=C/c2ccccc2)CC1 (centres undefined) | 7% | · | · | 21µM* | · | ?
CC(Sc1nnc(-c2cccs2)n1N)C(=O)NCC1CCCO1 (centres undefined) | -1% | 3% | -4% | 5% | -7%[0.505 µM] | -15%
COc1ccc(-c2noc(N3CCC(C(=O)Nc4ccc(C)c(F)c4)CC3)n2)cc1OC | · | -1% | -5% | 16µM* | 6% | ?
COc1ccc(S(=O)(=O)NCCc2sc(-c3cccc(F)c3)nc2C)cc1 | · | -7% | 12% | 21µM* | 3% | 16µM*
COC(=O)/C=C1\SC(N2CCOCC2)=C(c2ccc(OC)cc2)C1=O | 15µM* | ? | ? | 1% | -1% | -28%
COCc1c(C(=O)N2CCC(N3CCCCC3)CC2)cnn1-c1ncc(C)c(-c2cccs2)n1 | · | · | · | -7% | · | 10%[9.04 µM]
COc1ccc(-c2nn3c(-c4cc(-c5ccccc5)n[nH]4)nnc3s2)cc1 | · | · | -17% | 2.8µM* | · | 3.5µM*
COc1ccc(OCc2ccc(-c3nc(C#N)c(N4CCN(c5cccc(Cl)c5)CC4)o3)o2)cc1 | · | -3% | 11% | -16% | 4% | -7%
Cc1ccc(Cl)cc1NC(=O)CSCc1cnn(-c2ccccc2)c1-n1cccc1 | · | -11% | -18% | 16µM* | -1% | 16µM*

Screening results from PubChem BioAssay.
